We go through 25 compounds from PubChem BioAssay AID652039 (The Scripps Research Institute Molecular Screening Center, 2013).

SMILES strings stand for the structures. About 3,300 (0.89%) of roughly 370,000 compounds were called active. The full list was thinned out, with actives kept by preference. Values without a mark were called inactive.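 How the source made its calls: active means activation above the mean of all tested compounds plus 3 SD, computed per campaign excluding outliers beyond control limits (cut at about 13% in these data); inactive means the rest.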

The target in the assay is Kallikrein-7 (Homo sapiens) (UniProt P49862). Kind of assay: proKLK7 zymogen activators, primary screen, biochemical, fluorescence intensity (AID 652039). As to conditions: purified proKLK7, EDANS-DABCYL substrate fluorescence; at 7 µM; hits give high values; 100% is mature enzyme control, 0% vehicle.
Chain of Kallikrein-7 (Homo sapiens) (P49862 whole entry, looked up): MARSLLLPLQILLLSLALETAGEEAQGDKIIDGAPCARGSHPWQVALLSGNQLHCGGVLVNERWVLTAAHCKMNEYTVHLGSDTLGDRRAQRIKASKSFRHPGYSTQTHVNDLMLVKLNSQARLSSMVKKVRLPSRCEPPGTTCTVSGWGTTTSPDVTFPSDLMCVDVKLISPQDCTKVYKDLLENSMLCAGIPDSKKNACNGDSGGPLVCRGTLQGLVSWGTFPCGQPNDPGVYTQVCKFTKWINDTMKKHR
Take `COC(=O)[C@H](C(C)C)N(CCCc1cn(Cc2ccccc2)nn1)S(=O)(=O)c1ccc(F)cc1Br`: the activation is -0.13%.
As for `COc1ccc2c3c(c(=O)oc2c1OCC(=O)C(C)(C)C)CCCC3`, the figure is 2.75%.
As for `CCOC(=O)C1=C(CC)OC(N)=C(C#N)C1c1ccc(F)cc1F` (stereo not given), the figure is -0.17%.
Take `COCc1cc(=O)[nH]c(-c2ccc(C(F)(F)F)cc2)n1`: the activation is 0.23%.
For `CCOC(CNC(=O)C(=O)NCC(c1ccco1)N1CCN(c2ccc(OC)cc2)CC1)OCC` (stereo not given) the value was -0.14%; for `CCOc1ccc2[nH]c(=O)c(CN(Cc3nnnn3CCc3ccccc3)CC3CCCO3)cc2c1` (stereo not given), -0.26%; for `O=C(CCS(=O)(=O)c1ccccc1)Nc1ccc(Cl)c(Cl)c1`, 0.23%.
For the compound `CCOC(=O)CN1C(=O)C(O)(CC(=O)c2ccccn2)c2ccccc21` (stereo not given), the activation is 0.64%.
As for `CC1(C)CN(c2ccc(-c3ccnc4ncnn34)cc2)C1=O`, the figure is 29.6% (active); as for `CCOC(=O)[C@@]12CCC3=C1N(CCC3)C(=O)[C@H](CC(=O)N1CCN(C(=O)c3ccco3)CC1)C2`, 0.06%.
For `COC(=O)C12C=C3CC(c4ccccc4)=C3C(=O)N1Cc1[nH]c3ccccc3c1C2` (stereo not given) the value was -0.28%; for `COC(=O)C1=NN(c2ccccc2)C2C(=O)N(c3ccccc3OC)C(=O)C12` (stereo not given), 20.8% (active).
For `CN(CC(=O)NCCc1ccccn1)S(=O)(=O)c1ccc(Cl)cc1` the value was 0.31%.
For `Cc1sc2nc(SCC(=O)c3ccc(O)c(O)c3)n(Cc3ccco3)c(=O)c2c1C`, the activation is -0.81%.
Consider `CCn1c(=N)c(S(=O)(=O)c2ccc(F)cc2)cc2c(=O)n3ccccc3nc21`, for which the activation was 3.21%.
For `COC(=O)c1ccc(C2C3=C(Nc4nnnn42)c2ccccc2OC3)cc1` (stereo not given) the value was 30.4% (active); for `Nc1c(-c2ccc(F)cc2)cnc2ncnn12`, 0.09%; for `Nc1ccc2nn(-c3ccc(Cl)cc3)nc2c1`, 64.3% (active).
For `CCCn1nc2cc(C(=O)NCc3ccccc3)ccc2c1OCC` the value was 9.49%; for `COCc1cc(=O)oc2cc(NS(=O)(=O)c3ccc(C)cc3)ccc12`, 15.2% (active).
For `Cc1cc(C(=O)OCC(=O)Nc2nccs2)c2ccccc2n1` the value was -2.12%; for `O=C(NCc1ccc(Cl)cc1)C1CCCN(c2nc3ccccc3o2)C1` (stereo not given), 0.03%; for `COc1ccc(-c2cc(-c3nnc(SCC(=O)Nc4cccc5ccccc45)n3N)[nH]n2)cc1`, 0.07%.
As for `CC[C@@H](CCC(=O)N(c1ccccc1)c1ccccc1)C1CC1`, the activation is 0.23%.
For `COC(=O)c1ccccc1Oc1c(F)c(F)nc(N2CCOCC2)c1F` the value was 0.34%.
